# Reference: the supplement of paper PMC11417369
# ± gives the standard deviation of the averaged measurements. Over roughly 25,000 sequences, “ln(normalized median fluorescence intensity)” has its median near 7.9; the highest 2% begin near 11. This excerpt belongs to a sample that is enriched for the highest values.
# Tested on: PfAP2-I AP2 domain 3 (GST-tagged)
# Test: gcPBM binding intensity (ln(normalized median fluorescence intensity)); higher = stronger DNA binding
# Procedure, shortened: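 An Agilent 4 × 180k array carrying primer-extended double-stranded 36-bp intergenic genomic probes and negative controls received GST-tagged P. falciparum DNA-binding domains expressed in E. coli, about 25 μg on average, for 1 h. The binding buffer contained 1× PBS, 1% milk, 0.2 mg/ml BSA, 0.5% salmon testes DNA and 0.03% Triton X-100. Binding intensity is the top Masliner-normalised natural-log median intensity across replicate spots of either probe orientation, read after Alexa488 anti-GST antibody staining and a 488 nm scan.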
row,Sequence,gcPBM binding intensity (ln)
1,TATATAATAATTTAGAGTACTGATAAAATATTCCAT [XGTACX_site6200],7.55 ± 0.47
2,TACAACAATTTTTGCACACACCAAAACATAAAATAA [CACACA_site4964],9.15 ± 0.22
3,TTTATTCCAGTATTCACACACGAATAACCACATAAC [CACACA_site5104],7.93 ± 0.42
4,ATGGCATAAATATATGCACACACAAAAAAAAAAAAA [CACACA_site7902],8.98 ± 0.11
5,ATGTGAAAATAAGACACACTCAAAAGGTTTATATTA [CACACA_site4595],7.67 ± 0.43
6,CAGTTGTTAATTTGTGTGCACCAAATATTATACATA,11 ± 0.33
7,TTTCTCCATATTAAAGTGCATTAATAACAAAAATAA [GTGCAC_site9934],11.4 ± 0.81
8,ACAATAAATATGTGGTTGCACTTATAATATATTTAT,8.66 ± 0.4
9,AATATATTTATATAGTGTACATTTTTTATATATGTA [XGTACX_site8142],7.67 ± 0.18
10,TATATATATTAAAAAGTGCATTATTCATATTATATA [GTGCAC_site9400],11.1 ± 0.73
11,ATCGGTAATATTAACACACACATTTATATATATTTA [CACACA_site1084],8.02 ± 0.41
12,ATATAGATCTACACTGCACACATTTTTAACACTGCT [CACACA_site1882],9.04 ± 0.5
13,TTCCTTTGTTGTCGTTGTACTTATATGGTTATAATT [XGTACX_site3082],8.29 ± 0.64
14,TGTGCATAATTTTGTGCACACCACGCTAATAATTTT [CACACA_site2915],11.4 ± 0.48
15,TTTTGAATTAAACAAGCATGCTTTATTTACTTCTTA [TGCATGCA_site289],7.59 ± 0.86
16,CAACAACAAATGAGAAGTACATAAATATTAACAATA [XGTACX_site4625],7.68 ± 0.4
17,TAGCTTATTAATATCATACACACATAGATATATTTA [CACACA_site3105],7.5 ± 0.54
18,ACACATAATATAAAGGTGCTATATTGTATTCATTTT [GTGCAC_site9457],10.1 ± 0.2
19,AAGAATTTTCGATTTGCACACATTTGTAAAATAAAA [CACACA_site2354],9.16
20,ACTTATATTATAAATTGTACAAATATTATATTTGGT [XGTACX_site1424],7.76 ± 0.54
21,AAAAATAAAAGGTGTGCACACAAAAATATATATATA [CACACA_site8507],9.74 ± 0.26
22,AATAGCTAGCTGTGCACACAAACATATTTTCCAAAT [CACACA_site880],9.55 ± 0.16
23,ATTTATATGCACCATTGTACGTTTTATAAAGTTTGG [XGTACX_site3755],11.6 ± 0.83

row,Sequence,gcPBM binding intensity (ln)
1,TAATGGTGTTCATGTGGTACACTTTATAAATTGGCA [XGTACX_site729],7.9 ± 0.47
2,AATTTGTAAAATAAGGTGCGTATAAAAAATTATATT [GTGCAC_site9676],9.71 ± 0.2
3,GATTAATACACATTCTTCCGACATAATAAGAAAAAG [GTGCAC_negctrl_site7],8.04 ± 0.38
4,TTTGAAATAAATAATGCACACTCTACATATATACGT [CACACA_site2244],11.1 ± 0.61
5,ACCTTATTTAGTTATAGTACACAAAGTATTAAACAT [XGTACX_site8418],8.46 ± 0.46
6,AAATAATACATTCGTACTACACATATATATTAAATA [XGTACX_site7806],7.84 ± 0.41
7,AAATAAAAAAGTAGTACACACTTCACGATATTTTTT [CACACA_site6015],7.89 ± 0.43
8,TTATATTTTACAAATGCACACATAATTTTTTTTTTT [CACACA_site8890],9.04 ± 0.19
9,TTTTTTTTTTTTTTTTTTTTTTTTGGGTCCCATACA [CACACA_negctrl_site913],8.1 ± 0.63
10,ATATAATATTTATATGCACACTTTTCTATATATAAG [CACACA_site6100],9.77 ± 0.15
11,ATTTAAATACAAAATTGTACTTTTCTATATTTAACA [XGTACX_site6146],7.79 ± 0.41
12,ATATATATATATAATGCACACATTATAAATTATGTA [CACACA_site5802],11.1 ± 0.26
13,TAAGTATATATATTTACACACATTTGTTTTTTTTTA [CACACA_site3784],7.57 ± 0.6
14,TTTTGTTTATGTGTGCATTATATTATATTTTTTATT [TGCATGCA_negctrl_site146],10.9 ± 0.45
15,CTATTTTAATATTTTACACACCATGTAAAATATATA [CACACA_site5732],7.97 ± 0.28
16,TATTTTTGGTTATGTGTGCACTATGAACAACAAAAT,11.4 ± 0.26
17,TATAAACTTAATTTGAGTACTTAATAATAATTTTGT [XGTACX_site3730],7.38 ± 0.47
18,TATATATTCATGTGTACACACAAAAAAAAATAAAGT [CACACA_site2207],8.41 ± 0.65
19,TTGCATATTTCTAATTGTACATTATTTTATTTTATA [XGTACX_site8451],7.75 ± 0.54
20,AATACATATTCAAAGGTGCAAAATAAAAATATACAT [GTGCAC_site9743],11.2 ± 0.44
21,ACACATACATACATATGTACATATATACATATATAC [XGTACX_site5559],8.45 ± 0.83
22,TTTTATTGTTGTTATACACACCATATAAAATATTTC [CACACA_site4983],7.92 ± 0.6
23,TTTTTTTTTATAAATACACACGTACGGGTGCATAAC [CACACA_site8444],10.9 ± 0.73

row,Sequence,gcPBM binding intensity (ln)
1,TATATATCAATATGCACACACAAGAAGTAATTATAA [CACACA_site7487],8.96 ± 0.22
2,ATGTAGATATATATATGTACTAATTAGTAGTTTACG [XGTACX_site6275],8 ± 0.41
3,ACCTTATAAAAAAAAAGTACATATATAAATAATAAA [XGTACX_site4338],8.29 ± 0.13
4,GTATTCATGCTAAAGGTGCAATAATTTTTATAATAA [GTGCAC_site9603],11.5 ± 0.61
5,TGTGTAATATTCTGTTGTACATAACTCATAAATAAA [XGTACX_site5308],7.95 ± 0.31
6,AACTCATAGCGGTGTGCACACAAAAAATTAAAAAAA [CACACA_site3033],9.9 ± 0.2
7,TATATTTATGTATATGTGCACATAAATTTAAGAATG [GTGCAC_site9512],9.68 ± 0.19
8,TTTATTTATGTGTGGGTGCATATACGTATGATGTAT,11 ± 0.72
9,TGTATGTTTGGGTGCACACATAAATATTATATATAG [CACACA_site3397],10.5 ± 0.57
10,ACGGAAAAAGAAAAGGTGCATATGGACACAATATAT,10.85 ± 0.099
11,ATATATATATATATATGTACATATTATTATTTTGAT [XGTACX_site4752],9.22 ± 0.49
12,TTTATAGTTTTTAATAGTACACATATTTTTAAGTAT [XGTACX_site5498],7.89 ± 0.2
13,ATAATTATTAATATAGTGCATTGGCATAATAATATA [GTGCAC_site9810],9.89 ± 0.2
14,ACTAACATATATTCAACACACATATACCTTCAACCC [CACACA_site3011],7.94 ± 0.72
15,TTCATATTCGATAAAGTGCATTAATTTTATTTATCA,11.3 ± 0.73
16,ACCAATAAATATTTGGTGCATACATATATATATATA,10.31 ± 0.064
17,ATCAAATTTGGACATGCATGTGTGTGTAAAACCATG [TGCATGCA_site309],8.52 ± 0.41
18,TTTTCATTTGTGACAGTGCAAAATGTTATATTAAAA [GTGCAC_site9647],9.99 ± 0.3
19,TACAATGAAAAAATAACATGCAATTATATTTCTCTT [TGCATGCA_site833],8.23 ± 0.74
20,TATGTGTGCAAAAACTGTACACATTAAAGGTATATA [XGTACX_site7627],9.32 ± 0.28
21,TTTTTTAAAATATGGACACACATATATATATATGTA [CACACA_site2784],7.67 ± 0.3
22,TTTATATTAATTGATGTGCACTGAAATATTTGTCCA [GTGCAC_site9655],10.3 ± 0.28
23,TTTATTTTCCAAAGGGTGCACATAGTTGAAACGATA,11.1 ± 0.44

row,Sequence,gcPBM binding intensity (ln)
1,TATATATATATATATGTGCACATTTTATTAAAATGT,9.87 ± 0.15
2,TCTTTTTTCATATTTTCACACATGTCTTTATATTTA [CACACA_site6025],8.28 ± 0.65
3,GATGTTTCTATTTTAGTGCATTTTAAATAAATAAAT,10.4 ± 0.12
4,CACTAAATAAGGAAAGTGCATAAAATAAAGGTTATA [GTGCAC_site9793],10.4 ± 0.26
5,TTGTTCATTATGCACAGTACATAAAAAGTAAAAAAA [XGTACX_site2403],10 ± 0.65
6,AAAAAAAATAAAATGAATAAATAAGAATTACATATT [CACACA_negctrl_site863],7.39 ± 0.65
7,ATTAGTATAATGTAACTTAGTTAATAGTGCTAATAT [CACACA_negctrl_site764],9.54 ± 0.4
8,TGAAAAATGTAATGCTCACACATATATATATATATA [CACACA_site5213],9.41 ± 0.24
9,TAAGAAATAAATAGTACACACATAGACACCCACCCA [CACACA_site8429],8.65 ± 0.54
10,CCCCCCGTGTTATATACACACATAATCAAATAAAAT [CACACA_site4111],10.9 ± 0.4
11,CATGCCTTTAAAAAGGTGCAAACATTTTCACAAACA,10.4 ± 0.35
12,TTAAAATAAAGAAAATGTACATAAATAAAAATAAAG [XGTACX_site2280],8.35 ± 0.45
13,TTATAATTTTTGAGCACACACAAGCATATATATATA [CACACA_site1798],9.475 ± 0.049
14,GTTAATATTTTTGGGGGTACTTAAAAAAAAAAAAAA [XGTACX_site1477],9.29 ± 0.26
15,AAAATAATAATAGGCACACATATATATATATATATA [CACACA_site2058],9.36 ± 0.32
16,CACAAAAATAAACACACACACATATATATATATATA [CACACA_site4704],9.39 ± 0.42
17,ATGTATGCAAAAATGGTGCATATTAAATGTATAACA [GTGCAC_site9722],10.8 ± 0.49
18,ATATATTATGGGTGTGCACACAATATTTATATGTTC [CACACA_site2270],9.59 ± 0.23
19,TAATTATGCCAACACACACACACACCCAACTAAAAA [CACACA_site8823],8.22 ± 0.25
20,TATAAAATAAATTGTGCACACATATTTATAAATATG [CACACA_site2330],10.71 ± 0.078
21,GGATTATTTATAGGAGTGCATACATATATATATATA [GTGCAC_site9454],9.76 ± 0.071
22,TTGTACAAAAATAATGCACACTATATCAAGTTTTTT [CACACA_site5898],10.9 ± 0.7
